Assay in all cases: log2 fold change, soluble protein after heating vs DMSO (PISA); higher = thermal stabilisation; K562 cells, 10 uM, 30 min; active = over 0.2 and 3.5 SD of the protein, either way, in both replicates (recomputed)
Compound in test [1]: CN1CCN(CCOc2cc(OC3CCOCC3)c3c(Nc4c(Cl)ccc5c4OCO5)ncnc3c2)CC1 [saracatinib]
The method, boiled down: (§1)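 K562 cells at 2×10^6 cells/mL were given 10 μM compound for 30 min. Aliquots then went through 3 min of heating across 48°C-58°C, were pooled, and were extracted in PBS with 0.5% NP-40 at 4°C, and the supernatant after 21,000xg for 90 min was quantified by TMTpro 16plex LC-MS/MS with channel sums equalised. Thermal stability relative to control samples, from duplicates, is given as log2 fold change.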

Compound in test [2]: CN1CCN(c2nc(C3=C(c4c[nH]c5ccccc45)C(=O)NC3=O)c3ccccc3n2)CC1 [sotrastaurin]
The method in brief:
as §1

Compound in test [3]: CN1CC[C@H](c2c(O)cc(O)c3c(=O)cc(-c4ccccc4Cl)oc23)[C@H](O)C1 [alvocidib]
The method in brief:
as §1

Compound in test [4]: CN1CCc2c(c3ccccc3n2Cc2ccc(C(=O)NO)cc2)C1 [Tubastatin A]
The method in brief: as §1

Compound in test [5]: CNC(=O)C1=CC=CC=C1NC2=NC(=NC=C2Cl)NC3=C(C=C(C=C3)N4CCOCC4)OC
The method, boiled down:
as §1

Compound in test [6]: CNC(=O)c1ccc(Nc2ncc(C(F)(F)F)c(NCc3nccnc3N(C)S(C)(=O)=O)n2)cc1 [defactinib]
The method, boiled down: as §1

Compound in test [7]: CNCc1ccc(-c2[nH]c3cc(F)cc4c3c2CCNC4=O)cc1 [rucaparib]
The method, boiled down:
as §1

Compound in test [8]: CNc1nc(-c2ccc3c(N)n[nH]c3c2)cc(N2C[C@@H](C(=O)NC3CCCCC3)CC[C@H]2C)n1
The method, boiled down: as §1

Compound in test [9]: COC(=O)N[C@@H](C)CNc1nccc(-c2cn(C(C)C)nc2-c2cc(Cl)cc(NS(C)(=O)=O)c2F)n1 [encorafenib]
The method in brief:
as §1

Compound in test [10]: COC(=O)[C@H](CCSC)NC(=O)C1=C(C=C(C=C1)NC[C@H](CS)N)C2=CC=CC=C2
The method in brief: as §1

Of roughly 7,900 targets only a part is listed; those with a hit were picked by preference. About 0.6% of all pairs of compound and target were hits. Unmarked numbers belong to inactive results.

UniProt Q08752, sequence (Q08752 whole entry, looked up): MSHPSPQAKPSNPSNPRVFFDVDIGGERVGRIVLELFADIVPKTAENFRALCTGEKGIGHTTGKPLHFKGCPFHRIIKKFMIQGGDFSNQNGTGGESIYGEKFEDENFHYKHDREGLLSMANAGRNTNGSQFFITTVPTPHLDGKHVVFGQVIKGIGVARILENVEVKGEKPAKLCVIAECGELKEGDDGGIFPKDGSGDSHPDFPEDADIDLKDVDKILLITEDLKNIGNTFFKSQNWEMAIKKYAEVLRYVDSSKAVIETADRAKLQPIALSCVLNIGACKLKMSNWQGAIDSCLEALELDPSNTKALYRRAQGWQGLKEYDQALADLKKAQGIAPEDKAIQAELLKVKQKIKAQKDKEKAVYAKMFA
UniProt P51665, sequence (P51665 whole entry, looked up): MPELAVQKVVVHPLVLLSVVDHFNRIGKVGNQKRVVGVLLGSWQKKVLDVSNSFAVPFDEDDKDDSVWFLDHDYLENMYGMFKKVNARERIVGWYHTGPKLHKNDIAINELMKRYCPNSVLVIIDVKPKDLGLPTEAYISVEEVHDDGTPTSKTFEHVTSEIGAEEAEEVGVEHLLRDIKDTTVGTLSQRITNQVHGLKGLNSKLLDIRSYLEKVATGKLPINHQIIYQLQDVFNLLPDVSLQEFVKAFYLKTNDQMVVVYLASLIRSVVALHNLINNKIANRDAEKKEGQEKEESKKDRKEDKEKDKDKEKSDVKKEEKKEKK
UniProt Q92871, sequence (Q92871 whole entry, looked up): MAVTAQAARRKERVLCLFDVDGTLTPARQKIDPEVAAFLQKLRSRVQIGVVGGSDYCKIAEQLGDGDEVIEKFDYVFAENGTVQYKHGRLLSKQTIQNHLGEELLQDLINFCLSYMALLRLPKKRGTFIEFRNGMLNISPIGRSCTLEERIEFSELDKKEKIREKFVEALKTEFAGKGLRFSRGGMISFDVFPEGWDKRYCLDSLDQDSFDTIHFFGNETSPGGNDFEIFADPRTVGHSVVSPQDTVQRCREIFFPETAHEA
UniProt P46019, sequence (P46019 whole entry, looked up): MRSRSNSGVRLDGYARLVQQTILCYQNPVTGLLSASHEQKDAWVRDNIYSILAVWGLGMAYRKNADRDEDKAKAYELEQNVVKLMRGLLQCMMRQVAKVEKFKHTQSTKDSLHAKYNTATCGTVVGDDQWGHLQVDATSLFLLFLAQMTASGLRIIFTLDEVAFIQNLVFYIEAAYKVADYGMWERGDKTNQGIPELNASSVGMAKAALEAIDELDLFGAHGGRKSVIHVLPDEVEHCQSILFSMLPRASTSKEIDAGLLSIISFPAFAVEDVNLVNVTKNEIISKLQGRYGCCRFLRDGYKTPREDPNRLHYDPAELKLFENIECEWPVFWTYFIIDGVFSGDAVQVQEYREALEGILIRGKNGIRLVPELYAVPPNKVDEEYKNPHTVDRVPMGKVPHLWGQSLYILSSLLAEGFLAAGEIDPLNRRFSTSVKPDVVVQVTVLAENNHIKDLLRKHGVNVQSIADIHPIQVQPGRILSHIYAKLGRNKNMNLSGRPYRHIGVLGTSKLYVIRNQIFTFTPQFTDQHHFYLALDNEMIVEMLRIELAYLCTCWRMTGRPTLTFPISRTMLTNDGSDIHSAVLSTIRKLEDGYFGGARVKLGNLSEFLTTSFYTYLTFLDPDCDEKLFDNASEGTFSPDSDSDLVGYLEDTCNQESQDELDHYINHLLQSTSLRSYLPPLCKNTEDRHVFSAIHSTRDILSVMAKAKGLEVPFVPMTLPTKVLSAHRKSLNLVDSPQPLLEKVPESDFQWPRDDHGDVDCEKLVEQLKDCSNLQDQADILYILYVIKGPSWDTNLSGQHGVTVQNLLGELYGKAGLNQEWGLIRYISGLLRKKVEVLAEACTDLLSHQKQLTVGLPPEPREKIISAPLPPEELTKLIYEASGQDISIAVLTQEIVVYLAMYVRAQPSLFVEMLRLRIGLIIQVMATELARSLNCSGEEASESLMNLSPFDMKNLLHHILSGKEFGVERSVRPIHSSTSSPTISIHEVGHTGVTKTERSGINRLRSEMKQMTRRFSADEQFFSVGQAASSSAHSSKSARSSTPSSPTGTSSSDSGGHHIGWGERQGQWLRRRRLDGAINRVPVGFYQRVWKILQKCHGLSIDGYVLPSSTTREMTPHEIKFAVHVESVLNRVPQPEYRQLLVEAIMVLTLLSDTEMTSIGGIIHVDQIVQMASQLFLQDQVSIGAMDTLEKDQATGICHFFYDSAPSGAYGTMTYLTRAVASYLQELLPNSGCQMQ
UniProt Q5VU43, sequence (Q5VU43 whole entry, looked up): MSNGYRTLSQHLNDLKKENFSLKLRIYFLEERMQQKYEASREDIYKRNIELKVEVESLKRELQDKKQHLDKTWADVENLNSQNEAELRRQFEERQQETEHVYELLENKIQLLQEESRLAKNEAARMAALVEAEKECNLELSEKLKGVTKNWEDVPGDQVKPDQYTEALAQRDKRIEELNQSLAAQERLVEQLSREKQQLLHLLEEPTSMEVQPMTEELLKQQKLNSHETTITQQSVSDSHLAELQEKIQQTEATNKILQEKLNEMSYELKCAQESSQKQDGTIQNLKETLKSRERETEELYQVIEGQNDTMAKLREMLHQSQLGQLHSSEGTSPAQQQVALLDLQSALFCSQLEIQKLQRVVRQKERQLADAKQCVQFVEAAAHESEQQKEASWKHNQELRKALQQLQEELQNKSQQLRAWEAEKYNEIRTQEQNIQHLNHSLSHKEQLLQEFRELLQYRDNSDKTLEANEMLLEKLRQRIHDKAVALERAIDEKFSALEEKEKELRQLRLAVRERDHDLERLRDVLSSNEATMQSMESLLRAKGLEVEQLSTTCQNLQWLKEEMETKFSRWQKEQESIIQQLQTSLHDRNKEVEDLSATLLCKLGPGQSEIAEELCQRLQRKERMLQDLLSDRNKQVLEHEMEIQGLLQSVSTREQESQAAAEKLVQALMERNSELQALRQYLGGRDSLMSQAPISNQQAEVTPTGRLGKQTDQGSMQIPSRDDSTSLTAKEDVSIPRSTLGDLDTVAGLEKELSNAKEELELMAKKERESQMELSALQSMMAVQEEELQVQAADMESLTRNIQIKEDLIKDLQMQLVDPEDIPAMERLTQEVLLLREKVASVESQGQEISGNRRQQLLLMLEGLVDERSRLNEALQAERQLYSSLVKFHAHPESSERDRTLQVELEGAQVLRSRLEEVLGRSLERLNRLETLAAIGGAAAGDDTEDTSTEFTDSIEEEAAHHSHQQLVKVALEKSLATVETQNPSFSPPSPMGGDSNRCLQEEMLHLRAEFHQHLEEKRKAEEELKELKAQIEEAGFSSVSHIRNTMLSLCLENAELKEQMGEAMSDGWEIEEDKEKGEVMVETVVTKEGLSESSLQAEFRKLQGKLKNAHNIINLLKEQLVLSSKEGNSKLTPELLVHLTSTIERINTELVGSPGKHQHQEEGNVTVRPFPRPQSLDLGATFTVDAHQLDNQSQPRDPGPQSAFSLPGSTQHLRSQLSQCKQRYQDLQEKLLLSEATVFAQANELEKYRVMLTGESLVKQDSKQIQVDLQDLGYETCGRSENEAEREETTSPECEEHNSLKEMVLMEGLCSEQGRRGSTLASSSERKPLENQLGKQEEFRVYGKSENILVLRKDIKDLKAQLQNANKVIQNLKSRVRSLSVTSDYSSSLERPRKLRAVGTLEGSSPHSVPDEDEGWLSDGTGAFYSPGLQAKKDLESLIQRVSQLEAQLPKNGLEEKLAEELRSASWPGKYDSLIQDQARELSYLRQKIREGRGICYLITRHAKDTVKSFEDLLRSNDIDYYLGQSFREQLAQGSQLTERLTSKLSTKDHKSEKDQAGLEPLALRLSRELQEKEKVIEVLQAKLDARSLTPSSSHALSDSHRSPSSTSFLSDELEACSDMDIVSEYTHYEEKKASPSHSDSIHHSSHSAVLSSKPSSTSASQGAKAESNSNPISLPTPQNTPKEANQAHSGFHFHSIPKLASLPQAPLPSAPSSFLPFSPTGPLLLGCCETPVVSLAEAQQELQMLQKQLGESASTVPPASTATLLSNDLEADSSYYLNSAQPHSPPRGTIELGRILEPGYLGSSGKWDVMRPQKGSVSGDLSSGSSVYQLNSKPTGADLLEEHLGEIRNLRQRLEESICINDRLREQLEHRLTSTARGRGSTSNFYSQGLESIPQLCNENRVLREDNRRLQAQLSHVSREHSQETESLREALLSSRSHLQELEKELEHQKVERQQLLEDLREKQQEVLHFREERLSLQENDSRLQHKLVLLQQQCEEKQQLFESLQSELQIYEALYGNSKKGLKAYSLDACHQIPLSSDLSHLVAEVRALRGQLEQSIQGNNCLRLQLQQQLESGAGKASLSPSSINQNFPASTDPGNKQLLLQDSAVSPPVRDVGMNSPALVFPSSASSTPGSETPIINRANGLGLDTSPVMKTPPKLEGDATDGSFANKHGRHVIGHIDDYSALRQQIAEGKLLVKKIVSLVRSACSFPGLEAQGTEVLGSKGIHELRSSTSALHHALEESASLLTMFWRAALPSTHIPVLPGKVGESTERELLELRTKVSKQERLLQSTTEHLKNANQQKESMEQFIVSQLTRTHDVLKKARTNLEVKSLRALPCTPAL
UniProt Q5VTL8, sequence (Q5VTL8 whole entry, looked up): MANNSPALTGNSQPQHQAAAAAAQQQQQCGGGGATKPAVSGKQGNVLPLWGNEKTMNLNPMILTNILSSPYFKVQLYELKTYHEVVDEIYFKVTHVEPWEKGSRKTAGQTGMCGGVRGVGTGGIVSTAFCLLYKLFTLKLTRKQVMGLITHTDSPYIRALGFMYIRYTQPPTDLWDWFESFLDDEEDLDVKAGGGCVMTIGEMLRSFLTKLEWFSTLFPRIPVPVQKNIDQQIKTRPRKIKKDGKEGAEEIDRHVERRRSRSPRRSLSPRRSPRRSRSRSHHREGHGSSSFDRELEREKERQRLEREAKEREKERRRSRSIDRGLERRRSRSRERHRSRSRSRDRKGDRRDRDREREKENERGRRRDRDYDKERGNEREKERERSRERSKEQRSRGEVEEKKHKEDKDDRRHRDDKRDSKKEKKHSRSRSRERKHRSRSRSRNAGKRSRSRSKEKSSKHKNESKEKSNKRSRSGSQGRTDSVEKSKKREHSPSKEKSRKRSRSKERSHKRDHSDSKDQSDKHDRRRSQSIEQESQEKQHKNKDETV

On to PITRM1 isoform 2 (UniProt Q5JRX3), for which the log2 fold change in [1] was -0.016; in [2] it was -0.045; in test [3] it was -0.022; in test [4] it was 0.009; in test [5] it was -0.027; in test [6], -0.034. The log2 fold change was -0.051 in test [7], 0.09 in test [8], -0.032 in [9] and -0.005 in [10].

PCGF2 (UniProt P35227): the log2 fold change in test [1] was -0.029; in test [2], 0.04; in [3], -0.074; in [4] it was 0.039; in test [5], -0.057; in test [6], -0.129. Moreover, the log2 fold change in [7] was 0.024; in [8], 0.122; in test [9], 0.071; in test [10] it was 0.027.

With PDE4DIP isoform 4 (UniProt Q5VU43), the log2 fold change in test [1] is -0.028; in test [2], -0.064; in test [3] it was 0.017; in test [4] it was 0.064; in test [5], -0.065; in test [6] it was 0.021. For the same target, the log2 fold change is -0.057 in test [7], 0.007 in test [8], -0.015 in test [9] and 0.035 in test [10].

With PGGT1B (UniProt P53609), the log2 fold change in test [1] was 0; in [2] it was 0.121; in test [3], -0.014; in test [4], -0.047; in [5] it was -0.025; in [6] it was 0.001. For the same target, the log2 fold change in [7] is -0.032; in test [8], -0.017; in test [9], 0.013; in [10], 0.227 (active).

Take PPID (UniProt Q08752): the log2 fold change in test [1] was -0.137; in [2], -0.178; in test [3], -0.069; in [4], 0.051; in test [5], 0.044; in [6], -0.101. Also, the log2 fold change in test [7] is 0.135; in test [8], 0.042; in [9] it was 0.142; in test [10], -0.052.

Take PTRHD1 (UniProt Q6GMV3): the log2 fold change in test [1] is -0.057; in [2], 0.061; in test [3], -0.062; in [4] it was 0.052; in test [5], 0.025; in [6], 0. Moreover, the log2 fold change is -0.015 in test [7], -0.022 in test [8], -0.064 in test [9] and 0.003 in [10].

Regarding PSMD8 (UniProt P48556), the log2 fold change in [1] is -0.039; in test [2], -0.032; in test [3] it was 0.135; in test [4] it was 0.003; in [5] it was -0.009; in [6] it was 0.1. In addition, the log2 fold change in [7] was 0.003; in test [8], 0.028; in test [9] it was 0.041; in test [10] it was 0.043.

Consider PMM1 (UniProt Q92871), for which the log2 fold change in [1] is 0.006; in test [2] it was 0.094; in [3] it was -0.011; in test [4], -0.018; in test [5] it was -0.315 (active); in test [6], -0.007. The log2 fold change in [7] is 0.095; in test [8], 0.028; in test [9] it was -0.017; in test [10], -0.023.

PDE2A (UniProt O00408): the log2 fold change in test [1] was -0.011; in [2] it was -0.005; in test [3], -0.003; in test [4] it was 0.208; in test [5] it was 0.01; in [6], -0.094. The log2 fold change in test [7] is -0.051; in [8] it was -0.065; in [9] it was -0.064; in [10], -0.042.

PHKA2 (UniProt P46019): the log2 fold change is 0.032 in test [1]; -0.085 in test [2]; -0.088 in [3]; -0.021 in test [4]; 0.135 in test [5]; 0.012 in test [6]. In addition, the log2 fold change in test [7] is -0.063; in test [8] it was -0.009; in [9] it was -0.022; in test [10], -0.03.

PCYT1B (UniProt Q9Y5K3): the log2 fold change in [1] is 0.133; in test [2], -0.13; in test [3], -0.236; in test [4] it was -0.028; in [5] it was -0.028; in test [6] it was -0.162. For the same target, the log2 fold change in [7] was -0.139; in test [8], -0.036; in [9] it was 0.04; in test [10], -0.029.

Consider PNPLA4 (UniProt P41247), for which the log2 fold change in test [1] is -0.267; in test [2] it was -0.091; in test [3], -0.02; in [4], 0.007; in test [5], 0.058; in test [6], -0.047. The log2 fold change in [7] is 0; in [8] it was 0.17; in [9] it was -0.343; in test [10], -0.011.

With PRPF38B (UniProt Q5VTL8), the log2 fold change in test [1] is 0.011; in test [2] it was -0.006; in test [3], -0.073; in [4], -0.027; in [5], -0.287 (active); in [6], -0.27 (active). Further, the log2 fold change in test [7] was -0.08; in test [8], -0.039; in [9] it was 0.015; in [10], 0.044.

Turning to PSMD7 (UniProt P51665), the log2 fold change in [1] was -0.018; in test [2], -0.028; in test [3], 0.088; in test [4], 0.001; in test [5], 0.015; in [6], 0.079. For the same target, the log2 fold change is 0.063 in test [7], 0.022 in [8], 0.03 in test [9] and 0.017 in test [10].

For the target POTEI (UniProt P0CG38), the log2 fold change in [1] is 0.108; in [2], 0.066; in test [3] it was -0.038; in test [4], -0.012; in [5], -0.02; in test [6] it was -0.026. The log2 fold change in test [7] is -0.049; in [8] it was -0.014; in [9], -0.007; in test [10], -0.016.
